Data reported in PubChem BioAssay (Tox21).
Active and inactive are the calls of the source. A call without a number means that no potency is given here. The call rests on the fitted dose curve.

experiment: qHTS assay to identify small molecule agonists of the sonic hedgehog signaling (Shh) pathway (AID 1259368); settings: NIH/3T3 Gli1-Luc reporter, luciferase, 24 h; series mostly up to 92.4 µM;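 further: NIH/3T3-derived 3T3Gli1-Luc cells carrying a stable Gli1-driven firefly luciferase reporter; nearly all actives have a fitted effect of over 15% in size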
Procedure, shortened: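 Hedgehog pathway agonism scored by increased firefly luciferase luminescence in 3T3Gli1-Luc cells treated 24 hr at 37 C; detection used a 30 min room-temperature reagent incubation.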

SMILES	Potency
SCc1ccccc1	inactive
N#CC1(N=NC2(C#N)CCCCC2)CCCCC1	inactive
CC(C)(C)OOC(C)(C)CCC(C)(C)OOC(C)(C)C	inactive
CCCCNC(=O)OCC#CI	inactive
Cc1cnc(C2=NC(C)(C(C)C)C(=O)N2)c(C(=O)O)c1 (configuration not stated)	inactive
O=C1NC(=O)C(=O)C(=O)N1	inactive
Cc1ccc(N)c(C)c1	inactive
CCOP(=S)(S)OCC	inactive
CCC[N+](CCC)(CCC)CCC	inactive
CN1C[C@H](C(=O)N[C@]2(C)O[C@@]3(O)[C@@H]4CCCN4C(=O)[C@H](Cc4ccccc4)N3C2=O)C=C2c3cccc4[nH]cc(c34)C[C@H]21	inactive
COC(=O)C1(O)c2ccccc2-c2ccccc21	inactive
CNC(=O)Oc1cccc(N=CN(C)C)c1	inactive
Cc1cccc(C)c1NC1=NCCCS1	inactive
CC(CC(C(N)=O)(c1ccccc1)c1ccccc1)N(C)C (configuration not stated)	inactive
COC1=CC(=O)O[C@@H](/C=C/c2ccc3c(c2)OCO3)C1	inactive
CCOC(=O)C1OC1(C)c1ccccc1 (configuration not stated)	inactive
c1ccc2c(c1)-c1cccc3cccc-2c13	inactive
